Laboratory results from ChEMBL document CHEMBL5724796, “Tm Shift (DSF) assay results for EUbOPEN Chemogenomics Library” (2024).
Residues, ends and D or L forms follow the SMILES beside them. *: point of attachment. Cbz = O=C(OCc1ccccc1)*; CH2F = FC*

Assays:
Conditions in all cases: Compound concentration 20.0 uM
[1] = target: Tyrosine-protein kinase ABL1 (Homo sapiens) (UniProt P00519)
[2] = target: Bromodomain-containing protein 4 (Homo sapiens) (UniProt O60885)
[3] = target: Cyclin-dependent kinase 2 (Homo sapiens) (UniProt P24941)
[4] = target: Casein kinase I isoform delta (Homo sapiens) (UniProt P48730)
[5] = target: Glycogen synthase kinase-3 beta (Homo sapiens) (UniProt P49841)
[6] = target: Mitogen-activated protein kinase 1 (Homo sapiens) (UniProt P28482)
[7] = target: T1, Aurora kinase A (Homo sapiens) (UniProt O14965)
T1 sequence (whole entry): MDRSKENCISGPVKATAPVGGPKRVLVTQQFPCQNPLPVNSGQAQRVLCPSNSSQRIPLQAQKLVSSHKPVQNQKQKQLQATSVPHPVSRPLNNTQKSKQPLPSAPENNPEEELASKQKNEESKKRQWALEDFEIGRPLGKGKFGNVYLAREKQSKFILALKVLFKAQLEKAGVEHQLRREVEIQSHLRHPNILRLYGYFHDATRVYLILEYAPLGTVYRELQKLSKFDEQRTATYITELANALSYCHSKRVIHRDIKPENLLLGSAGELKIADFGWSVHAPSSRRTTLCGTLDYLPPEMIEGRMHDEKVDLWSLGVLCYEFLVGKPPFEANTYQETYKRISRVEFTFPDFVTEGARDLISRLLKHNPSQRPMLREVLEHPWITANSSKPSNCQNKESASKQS

[8] = target: T2, Transcription intermediary factor 1-alpha (Homo sapiens) (UniProt O15164)
T2 sequence (whole entry): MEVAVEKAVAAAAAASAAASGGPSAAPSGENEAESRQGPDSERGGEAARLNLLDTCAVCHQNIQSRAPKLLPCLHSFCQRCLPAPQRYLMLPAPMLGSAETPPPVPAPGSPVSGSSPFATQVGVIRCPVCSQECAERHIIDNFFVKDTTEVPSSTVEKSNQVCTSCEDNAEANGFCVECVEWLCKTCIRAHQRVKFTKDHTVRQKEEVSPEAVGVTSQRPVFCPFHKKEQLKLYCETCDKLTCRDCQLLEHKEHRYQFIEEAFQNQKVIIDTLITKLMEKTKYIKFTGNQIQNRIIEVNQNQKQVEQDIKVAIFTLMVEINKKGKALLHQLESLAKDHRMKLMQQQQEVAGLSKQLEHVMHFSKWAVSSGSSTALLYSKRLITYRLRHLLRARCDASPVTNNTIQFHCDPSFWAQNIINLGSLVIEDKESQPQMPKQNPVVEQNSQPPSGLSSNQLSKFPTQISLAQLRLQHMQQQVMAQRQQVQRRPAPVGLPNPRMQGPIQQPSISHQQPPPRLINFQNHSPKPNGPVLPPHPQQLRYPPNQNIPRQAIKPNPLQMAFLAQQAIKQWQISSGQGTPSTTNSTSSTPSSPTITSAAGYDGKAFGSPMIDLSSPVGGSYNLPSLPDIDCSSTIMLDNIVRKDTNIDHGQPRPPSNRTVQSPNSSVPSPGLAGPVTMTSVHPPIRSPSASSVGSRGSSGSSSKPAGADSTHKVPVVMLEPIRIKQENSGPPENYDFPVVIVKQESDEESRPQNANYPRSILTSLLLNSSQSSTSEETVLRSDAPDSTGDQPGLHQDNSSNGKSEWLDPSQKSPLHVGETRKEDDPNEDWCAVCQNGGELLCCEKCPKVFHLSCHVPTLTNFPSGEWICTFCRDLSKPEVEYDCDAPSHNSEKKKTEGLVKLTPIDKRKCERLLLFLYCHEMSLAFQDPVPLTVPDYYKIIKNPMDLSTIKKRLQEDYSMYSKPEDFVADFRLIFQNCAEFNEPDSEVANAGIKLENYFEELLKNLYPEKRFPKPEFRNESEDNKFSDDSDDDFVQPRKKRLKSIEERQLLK

Sequence of Tyrosine-protein kinase ABL1 (Homo sapiens) (P00519 whole entry): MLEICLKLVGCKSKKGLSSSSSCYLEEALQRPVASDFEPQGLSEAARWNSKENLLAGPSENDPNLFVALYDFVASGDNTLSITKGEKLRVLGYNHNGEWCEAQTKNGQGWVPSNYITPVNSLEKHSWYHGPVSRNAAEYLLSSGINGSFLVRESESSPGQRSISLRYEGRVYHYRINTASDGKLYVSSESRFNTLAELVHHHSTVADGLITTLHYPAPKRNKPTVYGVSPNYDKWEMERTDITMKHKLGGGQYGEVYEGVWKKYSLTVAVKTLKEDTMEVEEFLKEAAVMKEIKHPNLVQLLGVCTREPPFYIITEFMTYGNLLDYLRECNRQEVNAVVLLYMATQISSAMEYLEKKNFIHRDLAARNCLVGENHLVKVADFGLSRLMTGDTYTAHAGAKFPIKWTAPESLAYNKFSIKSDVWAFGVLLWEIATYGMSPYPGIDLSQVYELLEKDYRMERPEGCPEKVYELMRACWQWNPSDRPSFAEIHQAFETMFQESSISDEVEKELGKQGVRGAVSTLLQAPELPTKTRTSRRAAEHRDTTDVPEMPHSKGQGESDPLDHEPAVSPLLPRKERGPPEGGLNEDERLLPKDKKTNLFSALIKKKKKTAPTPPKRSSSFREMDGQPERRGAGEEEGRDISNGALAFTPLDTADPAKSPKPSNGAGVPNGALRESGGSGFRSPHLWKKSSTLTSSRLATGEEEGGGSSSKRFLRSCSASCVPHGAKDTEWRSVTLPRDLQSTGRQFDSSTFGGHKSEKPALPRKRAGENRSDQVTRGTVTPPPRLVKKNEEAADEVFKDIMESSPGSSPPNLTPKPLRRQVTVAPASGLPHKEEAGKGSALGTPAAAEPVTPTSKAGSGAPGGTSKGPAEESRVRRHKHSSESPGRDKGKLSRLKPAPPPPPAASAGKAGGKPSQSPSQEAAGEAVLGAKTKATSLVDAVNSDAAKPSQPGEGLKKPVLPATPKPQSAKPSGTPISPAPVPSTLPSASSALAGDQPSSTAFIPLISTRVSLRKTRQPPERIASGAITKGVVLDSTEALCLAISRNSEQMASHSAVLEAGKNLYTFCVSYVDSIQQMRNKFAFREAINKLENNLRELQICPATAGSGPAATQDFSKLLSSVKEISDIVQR
Sequence of Glycogen synthase kinase-3 beta (Homo sapiens) (P49841 whole entry, looked up): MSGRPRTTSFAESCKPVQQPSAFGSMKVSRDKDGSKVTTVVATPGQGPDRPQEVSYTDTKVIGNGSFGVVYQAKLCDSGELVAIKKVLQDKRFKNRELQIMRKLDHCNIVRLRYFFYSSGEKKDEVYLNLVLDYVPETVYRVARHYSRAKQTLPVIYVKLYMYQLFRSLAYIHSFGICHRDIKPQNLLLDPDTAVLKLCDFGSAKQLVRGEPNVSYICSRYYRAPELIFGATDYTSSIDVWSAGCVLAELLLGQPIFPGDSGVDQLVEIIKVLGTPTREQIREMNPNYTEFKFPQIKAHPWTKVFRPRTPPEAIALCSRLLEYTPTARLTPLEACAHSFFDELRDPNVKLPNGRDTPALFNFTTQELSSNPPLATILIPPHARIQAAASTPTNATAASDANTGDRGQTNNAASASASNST
Sequence of Mitogen-activated protein kinase 1 (Homo sapiens) (P28482 whole entry): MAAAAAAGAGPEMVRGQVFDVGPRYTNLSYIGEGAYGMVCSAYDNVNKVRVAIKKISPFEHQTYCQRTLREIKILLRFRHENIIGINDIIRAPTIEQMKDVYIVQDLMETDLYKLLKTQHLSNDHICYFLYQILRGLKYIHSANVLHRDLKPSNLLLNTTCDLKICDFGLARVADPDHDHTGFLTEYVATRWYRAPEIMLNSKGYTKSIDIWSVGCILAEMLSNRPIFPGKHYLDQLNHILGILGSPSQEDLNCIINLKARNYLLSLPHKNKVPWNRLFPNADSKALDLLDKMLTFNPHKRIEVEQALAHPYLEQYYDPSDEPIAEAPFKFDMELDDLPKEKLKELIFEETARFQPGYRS
Sequence of Casein kinase I isoform delta (Homo sapiens) (P48730 whole entry, looked up, canonical isoform): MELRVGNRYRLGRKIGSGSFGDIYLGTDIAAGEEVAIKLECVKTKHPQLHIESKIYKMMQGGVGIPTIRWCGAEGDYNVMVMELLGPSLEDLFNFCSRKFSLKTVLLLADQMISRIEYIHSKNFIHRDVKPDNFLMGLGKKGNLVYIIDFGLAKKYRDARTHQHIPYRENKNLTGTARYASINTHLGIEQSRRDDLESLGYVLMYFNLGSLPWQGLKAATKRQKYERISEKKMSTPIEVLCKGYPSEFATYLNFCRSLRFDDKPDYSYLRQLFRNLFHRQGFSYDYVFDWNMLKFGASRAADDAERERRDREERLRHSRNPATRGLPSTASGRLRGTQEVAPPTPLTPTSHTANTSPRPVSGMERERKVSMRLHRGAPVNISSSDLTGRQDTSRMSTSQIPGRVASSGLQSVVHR

Row | Structure (SMILES) | ΔTm [1] | ΔTm [2] | ΔTm [3] | ΔTm [4] | ΔTm [5] | ΔTm [6] | ΔTm [7] | ΔTm [8]
1 | COc1cc(C(C)C)c2c(c1)S(=O)(=O)N(COc1cc(=O)n3cccc(OCCN4CCCCC4)c3n1)C2=O | 0.26 °C | -2.34 °C | -0.17 °C | 0.5 °C | 0.26 °C | -0.23 °C | 2.88 °C | -1.28 °C
2 | O=c1[nH]c(CS[C@H]2CC[C@H](O)CC2)nc2cc(OCC3CC3)cc(F)c12 | 0.58 °C | -1.62 °C | -0.32 °C | -5.43 °C | 0 °C | 0.1 °C | -0.76 °C | -0.56 °C
3 | NCCCOc1cc2ccccc2cc1C(=O)NCCOc1cc2ccccc2cc1C(=O)Nc1ccc(Cl)cc1O | 0.27 °C | -4.42 °C | -1.85 °C | 0.11 °C | -2.72 °C | -1.61 °C | -3.9 °C | -0.59 °C
4 | Nc1nc(NC2CC2)cc(-c2cccc(Cl)c2Cl)n1 | 0.77 °C | -2.44 °C | 0.2 °C | -0.46 °C | 0.36 °C | 0.25 °C | -1.81 °C | 0.87 °C
5 | COC(=O)CC(NC(=O)C(C)NC(=O)C(NC(=O)C(CC(=O)OC)NC(=O)C(NC(=O)OCc1ccccc1)C(C)C)C(C)C)C(=O)CF (configuration not stated) (Cbz-VD(OMe)VAD(OMe)-CH2F; configuration not given here) | 0.15 °C | -1.13 °C | 0.27 °C | -0.22 °C | 0.19 °C | 0.29 °C | -1.87 °C | -0.97 °C
6 | CCCCOc1c(OC)cc(C(=O)NCC2(N(C)C)CCOCC2)cc1OC | 0.07 °C | 0.11 °C | 0.02 °C | -0.36 °C | -1.71 °C | 0.03 °C | -2.39 °C | -0.41 °C
7 | CCN(c1cc(C#CCN2CCOCC2)cc(C(=O)NCc2c(C)cc(C)[nH]c2=O)c1C)[C@H]1CC[C@H](N(C)CCOC)CC1 | 0.47 °C | -1.47 °C | 0.53 °C | 0.46 °C | -0.17 °C | 0.04 °C | -0.54 °C | -0.98 °C
8 | CCNC(=O)c1cc2c(-c3cc(C(C)(C)O)ccc3Oc3c(C)cc(F)cc3C)cn(C)c(=O)c2[nH]1 | 0.23 °C | 11.1 °C | 0.42 °C | -0.31 °C | -0.33 °C | 1.43 °C | -2.76 °C | 0.91 °C
9 | COc1cc2c(NC3CCN(C4CCCCC4)CC3)nc(N3CCCN(C(C)C)CC3)nc2cc1OCCCN1CCCCC1 | 0.29 °C | -1.02 °C | 0.48 °C | 0.1 °C | 0.08 °C | -0.69 °C | 0.32 °C | 0.36 °C
10 | CCOc1ccc(Cc2cc([C@]34OC[C@](CO)(O3)[C@@H](O)[C@H](O)[C@H]4O)ccc2Cl)cc1 | 0.25 °C | 2.11 °C | 0.62 °C | -0.26 °C | -0.1 °C | 0.67 °C | -0.99 °C | 1.7 °C
11 | O=C(NCCCOc1ccc2[nH]c(=O)ccc2c1)N(C1CC1)[C@@H]1CCCC[C@H]1O | 0.31 °C | -0.85 °C | -0.14 °C | -0.05 °C | -0.66 °C | 0.1 °C | -2.39 °C | 0.02 °C
12 | Cc1cc(C)nc(SCC(=O)Nc2ncc(Cc3cccc(OCc4cn(Cc5ccccc5)nn4)c3)s2)n1 | -4.58 °C | -6.78 °C | -3.98 °C | -2.38 °C | -0.77 °C | 0.65 °C | -2.36 °C | 3.08 °C
13 | Cc1ccc2c(c1)nc(/C=C/c1cccc3cccnc13)n2-c1cccc(OCCCN2CCN(C)CC2)c1 | 0.62 °C | -5.41 °C | -0.28 °C | -0.14 °C | -0.72 °C | 0.14 °C | -2.49 °C | 1.41 °C
14 | O=C(NC1CCC1)c1ccc2nc(-c3cccc(NS(=O)(=O)NCCN4CCCCC4)c3)cn2c1 | 0.57 °C | -2.44 °C | 0.18 °C | -0.21 °C | -0.29 °C | 0.15 °C | -2.15 °C | 0.09 °C
15 | COc1cc2c(NC3CCN(C)CC3)nc(N3CCCN(C)CC3)nc2cc1OCCCN(C)C | 0.04 °C | -1.01 °C | 0.12 °C | 0.25 °C | -0.54 °C | 0.4 °C | -1.36 °C | -0.25 °C
16 | Cn1c(=O)cc(N2CCC[C@@H](N)C2)n(Cc2ccccc2C#N)c1=O | 0.31 °C | 2.27 °C | 1.07 °C | -0.43 °C | 0.02 °C | 0.02 °C | -1.58 °C | 0.69 °C
17 | CCN(C(=O)c1cc(F)ccc1Oc1cncnc1N1CC2(CCN(C[C@H]3CC[C@H](NS(=O)(=O)CC)CC3)CC2)C1)C(C)C | 0.7 °C | -2.35 °C | 0.16 °C | -0.01 °C | -0.74 °C | 0.48 °C | -2.26 °C | 0.24 °C
18 | COCCOc1cc(CC2CCN(CCc3ccc4c(c3)C(=O)CCO4)CC2)ccc1Br | 0.83 °C | -2.23 °C | 0.15 °C | -0.07 °C | -0.17 °C | 0.56 °C | -2.41 °C | -0.98 °C
19 | O=C(O)CCNC(=S)NCCCC[C@H](NS(=O)(=O)c1cccc(F)c1)C(=O)N[C@@H](Cc1c[nH]c2ccccc12)C(=O)NC1CCC1 | 0.2 °C | -3.5 °C | -0.16 °C | -0.24 °C | -0.19 °C | 0.22 °C | -2.13 °C | -1.96 °C
